Screening results as filed in PubChem.
TDP1 cell CPT = growth inhibition of DT40 Tdp1-/-;hTDP1 cells with camptothecin (screen for TDP1 inhibitors); chicken DT40 Tdp1-/-;hTDP1 cells + 20 nM CPT, ATP luminescence, 48 h; Potency, µM (top dose mostly 46.2 µM), without a hit: at the highest dose activity change, negative = growth inhibition, actives largely listed as inhibitors; 420,000 tested, 12% active; AID 686979; note: % is set by controls: 0 for no effect and ±100 for the full control effect; nearly all actives have a fitted effect of over 55% in size
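Chicken DT40 Tdp1-/- cells stably complemented with human TDP1 were seeded at 400 cells/well in medium containing 20 nM camptothecin, exposed to pin-transferred compounds, and grown at 37 °C for at least 48 hr. Viability was read as ATP luminescence.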
DT40 TDP1 no CPT = qHTS for Inhibitors of human tyrosyl-DNA phosphodiesterase 1 (TDP1): qHTS in cells in absence of CPT; AID 686978, 2013; Potency, µM (titrated, usually from 46.2 µM), for inactives: at the top dose activity change, negative = growth inhibition, usual class: inhibitors; 420,000 tested, 15% active; DT40 Tdp1-/- hTDP1 cells, no CPT, ATP luminescence, 48 h; note: % is set by controls: 0 for no effect and ±100 for the full control effect; nearly all actives have a fitted effect of over 55% in size
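A cellular qHTS used chicken DT40 cells lacking endogenous Tdp1 but carrying stably transfected human TDP1. Compounds were applied without camptothecin, and cell growth kinetics were judged by ATP-dependent luminescence after ≥48 hr.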
TDP1 inh = inhibitors of human tyrosyl-DNA phosphodiesterase TDP1. 350,000 tested, 0.28% active. Q9NUW8. Potency, µM (doses to about 130 µM), for inactives: at the top dose activity change, negative = inhibition, actives largely listed as inhibitors. recombinant TDP1, AlphaScreen DNA substrate cleavage; note: % is set by controls: 0 for no effect and ±100 for the full control effect; nearly all actives have a fitted effect of over 40% in size
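Recombinant human Tdp1 (E. coli-expressed, 1 nM final) preincubated with compounds 15 min at room temperature, then 5'-biotin/3'-phosphotyrosine-FITC DNA substrate (15 nM final) added for 5 min. AlphaScreen beads (10 ug/ml final) added 10 min; cleavage lowers signal.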
ClpP mod = qHTS Assay for Activators of ClpP; ATP-dependent Clp protease proteolytic subunit (Bacillus subtilis (strain 168)), P80244; purified B. subtilis ClpP, FRET peptide cleavage, 20 min; Potency, µM (doses to about 57.5 µM), without a hit: top-dose activity change, negative = active; 340,000 tested, 1.9% active; AID 651965, 2013; active = well fitted falling curve with a large enough effect; inconclusive = small, poorly fitted or top-dose-only effect; inactive = no such curve, though single readings can be large or run the other way; note: the source files actives as falling curves though it sought activators and does not explain the sign; nearly all actives have a fitted effect of over 65% in size
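Purified B. subtilis ClpP, 10 microg/mL final in Tris/HCl pH8 with KCl, BSA, glycerol and Tween-20, cleaved an Abz/nitrotyrosine-quenched decapeptide. Fluorescence (ex 320, em 430) was read at 0 and 20 min at room temperature. Delta was normalized to 5.8 microM ADEP and DMSO/no-enzyme controls.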
Active calls of the source: *; ? = inconclusive; · = not tested or not shown; [ ] = remark or other dose. Sampled rows, rich in hits. Any-hit rate of the full collection: about 17%. Unless noted, calls come from the whole dose curve; as a rule, active = well fitted curve in the direction sought with a large enough effect; inconclusive = small, poorly fitted or top-dose-only effect, or another doubt; inactive = no such curve, though single readings can be large; an effect the other way counts as inactive or inconclusive. Potency is the fitted concentration of half-maximal effect.

SMILES	TDP1 cell CPT	DT40 TDP1 no CPT	TDP1 inh	ClpP mod
Cc1nn2c(-c3ccco3)ccnc2c1-c1ccc(F)cc1	-18%	-16%	3%	0%
CC(C)c1ccc(C2N=C(N)Nc3nc4ccccc4n32)cc1 (centres undefined)	?	-26%	-11%	1%
CC(C)CC1Nc2ncnc(N3CCN(c4ccccc4)CC3)c2N(Cc2ccccc2)C1=O (centres undefined)	16µM*	15µM*	·	-6%
C[C@@H](C(=O)NCC1CC1)[C@H]1C[C@]1(C)[C@H](NC(=O)OCc1ccccc1)c1ccccc1	26µM*	?	8%	-2%
COc1ccccc1Oc1coc2cc(O)ccc2c1=O	?	?	11%	28µM*
CN(C)C(=O)CSc1nnc(-c2ccc(F)cc2)c2ccccc12	1%	?	0%	1%
COc1ccc(OC)c(NC(=O)CSc2ncc3c(n2)-c2ccccc2N(C)S3(=O)=O)c1	?	?	8%	-6%
O=C(Nc1ccc(-c2cn3c(n2)SCC3)cc1)c1ccc2ccccc2n1	16µM*	?	2%	22µM*
COc1ccc(NC(=O)C[C@H]2C(=O)N(c3ccc(Br)cc3)C[C@@H]2CSC)cc1	?	23µM*	·	-1%
CC(=O)N1c2ccc(S(=O)(=O)NCCC(=O)NCc3ccc(Cl)cc3)cc2CC1C (centres undefined)	?	15µM*	2%	-1%
CN(C(=S)Nc1ccc(SC(F)F)cc1)C(c1ccccc1)c1ccccc1	?	?	·	-2%
CCOc1ccc2nc3c(cc2c1)CN(CCCO)C(=NCCOC)S3	?	15µM*	7%	1%
CCCCN(CC)c1nc(-c2ccncc2)nc2ccccc12	16µM*	?	-5%	0%
COc1ccc(C(N)=O)cc1NC(=O)CC(O)(C(F)(F)F)C(F)(F)F	15µM*	?	3%	0%
C[C@@H](CN1CC(=O)NC(=O)C1)N1CC(=O)NC(=O)C1	-8%	?	·	·
CCOc1cccc2sc(=NC(=O)CCS(=O)(=O)c3ccc(F)cc3)n(C)c12	?	16µM*	·	?
CCOC(=O)/C=C/c1ccc2c(c1)S(=O)(=O)N(Cc1ccc(OC)cc1)[C@H]2CC(=O)OCC	21µM*	13µM*	·	-6%
CCOC(=O)c1c(C)oc2nc(C)nc(NCc3ccc(F)cc3)c12	?	16µM*	-3%	1%
C[C@@H](Nc1nc(Cl)nc2nc[nH]c12)c1ccccc1	20µM*	16µM*	1%	-1%
C/C(=N\NC(=O)c1ccn(C)n1)c1cccc(NC(=O)c2ccc(C)s2)c1	?	?	0%	-2%
C=CCn1c(=N)n(CC(=O)c2ccc(OC)cc2)c2ccccc21	?	?	1%	·
Cc1cc(NC(=O)CSCC(=O)OCc2nnc(-c3ccc(F)cc3)o2)no1	3%	8%	0%	-2%
COc1ccccc1N1CCN(S(=O)(=O)CCNC(=O)COc2ccc(C(C)C)cc2)CC1	?	16µM*	9%	2%
CCOC(=O)C1=CC[C@@H](c2cc(OC)c(OC)c(OC)c2)N(S(=O)(=O)c2ccc(C)cc2)[C@H]1C(=O)OCC	26µM*	?	1%	0%
C/C(=N/NC(=O)c1cccc(C)c1)c1c(O)cc(C)oc1=O	?	23µM*	5%	-13%
O=c1oc(C2(O)CCCCC2)cc2ccccc12	8%	-1%	3%	-15%
CCOC(=O)Cn1c(=O)n(CC2CCCO2)c2nc(-c3ccc(OC)cc3OC)nc(C(N)=O)c21 (centres undefined)	·	·	-1%	-2%
Cc1csc(N=Cc2ccc([N+](=O)[O-])o2)n1	15µM*	10µM*	·	1%
CCNc1ncc2nc(-c3ccc(OC)cc3)c(=O)n(Cc3cccs3)c2n1	?	-24%	·	·
